Several values for one entry are separate records, joined by “and”; a condition that tells them apart may be missing. Equal entries are not always repeated. Activity calls are given as the source filed them. Calls come from the whole dose curve; as a rule, active = well fitted inhibition curve with a large enough effect; inconclusive = small, poorly fitted or top-dose-only effect; inactive = flat fitted curve, though single readings scatter.
Test: Quantitative high throughput screen to test activity of anti-malarial compounds in the Dd2 strain of Plasmodium Falciparum
Conditions: P. falciparum Dd2 in RBCs, SYBR Green growth, 72 h
Description: NIH Molecular Libraries Probe Production Network [MLPCN] NIH Chemical Genomics Center [NCGC] MLPCN Grant: R21 NS059500 Assay Provider: David Fidock and Eric Ekland, Columbia University The goal of this screen is to measure the ability of a set of anti-malarial compounds to inhibit the Dd2 strain of P. falciparum. These compounds have been screened in a delayed death phenotype assay and have been identified as inhibitors of the delated death phenotype, by inhibiting the development of the apicoplast in the malarial parasite Plasmodium falciparum (described below) The biochemical processes that make this organelle essential for erythrocytic stage parasites are not well understood. However, antibiotics, such as azithromycin and tetracycline, which target the apicoplast translational machinery, have a potent antimalarial effect. […] We have developed a cell-based assay that measures parasite growth based on the expression of an integrated copy of a firefly luciferase reporter. To detect small molecules that cause this 'delayed death' phenotype, erythrocytes infected with the luciferase-expressing parasites were incubated with compounds for either one or two generations, corresponding to 48 and 96 hours, respectively. Compounds that inhibit parasite growth in the second generation, but not the first, should be enriched in antimalarials that target the apicoplast. Growth inhibition is detected by a decrease in luciferase activity
3 ul culture medium was dispensed into black clear-bottom plates (aurora) with multidrop Combi followed by a pin-transfer of […] compounds and positive control into assay plates. (Controls: 1 mM Artemisinin 1:2 dilution in duplicate Multi-Drop dispense of P. falciparum infected RBCs (0.3% parasitemia, 2.5% hematocrit final concentration) followed by 72 hr incubation (37C, 5% CO2). Multi-drop dispense 2 ul 10 X SYBR Green lysis buffer ([…] Tris-HCl, 10 mM EDTA, 0.16% saponin (w/v), 1.6% Triton-X (v/v), 10 x SYBR Green I supplied as 10,000 x final concentration by Invitrogen) into assay plates. Incubated at Room temperature, overnight in the dark and then read using Envision (Perkin Elmer) with fluorescence intensity at 485 nm excitation and 535 nm emission wavelengths.

Row | SMILES | Potency
1 | C[C@@H]1CN([C@@H](C)COC(C)(C)C)C(=O)c2cc(NC(=O)Nc3ccccc3)ccc2O[C@@H](C)CCCCO[C@H]1CN(C)S(=O)(=O)c1ccc(F)cc1 | 3.6 nM (active)
2 | C[C@@H]1CN(C)C(=O)c2cc(NC(=O)Nc3ccccc3)ccc2O[C@@H](C)CCCCO[C@@H]1CN(C)S(=O)(=O)c1ccc(F)cc1 | 3570 nM (active)
3 | C[C@@H]1CN([C@@H](C)CO)C(=O)c2cc(NC(=O)Nc3ccccc3)ccc2O[C@@H](C)CCCCO[C@H]1CN(C)S(=O)(=O)c1cccc(F)c1 | 50.4 nM (active)
4 | C=CCOC(=O)N(C)C[C@@H]1OCCCC[C@H](C)Oc2ccc(NC(=O)Nc3ccccc3)cc2C(=O)N([C@@H](C)CO)C[C@H]1C | 1260 nM (active)
5 | C[C@@H]1CN([C@@H](C)CO)C(=O)c2cc(NC(=O)Nc3ccccc3)ccc2O[C@@H](C)CCCCO[C@H]1CN(C)S(=O)(=O)c1ccc(C(F)(F)F)cc1 | 1130 nM (active)
6 | COCCOCOC[C@H](C)N1C[C@@H](C)[C@H](CN(C)S(=O)(=O)c2ccc(F)cc2)OCCCC[C@H](C)Oc2ccc(NC(=O)Nc3ccccc3)cc2C1=O | 35.7 nM (active)
7 | C[C@@H]1CN([C@@H](C)COC(=O)C(C)(C)C)C(=O)c2cc(NC(=O)Nc3ccccc3)ccc2O[C@@H](C)CCCCO[C@H]1CN(C)S(=O)(=O)c1ccc(F)cc1 | 50.4 nM (active)
8 | C[C@@H]1CN([C@@H](C)CO)C(=O)c2cc(NC(=O)Nc3ccccc3)ccc2O[C@@H](C)C/C=C\CO[C@H]1CN(C)S(=O)(=O)c1ccc(F)cc1 | 1260 nM (active)
9 | C[C@@H]1CN([C@@H](C)CO)C(=O)c2cc(NC(=O)Nc3ccccc3)ccc2O[C@@H](C)CCCCO[C@H]1CN(C)C(=O)OC(C)(C)C | 2250 nM (active)
10 | C[C@@H]1CCCCO[C@H](CN(C)C(=O)Nc2ccc(F)cc2)[C@H](C)CN([C@@H](C)CO)C(=O)c2cc(NS(=O)(=O)c3ccccc3)ccc2O1 | 504 nM (active)
11 | C[C@@H]1CN([C@@H](C)CO)C(=O)c2cc(N)ccc2O[C@@H](C)CCCCO[C@H]1CN(C)S(=O)(=O)c1ccc(F)cc1 | 711 nM (active)
12 | C[C@@H]1CN([C@@H](C)CN=[N+]=[N-])C(=O)c2cc(NC(=O)Nc3ccccc3)ccc2O[C@@H](C)CCCCO[C@H]1CN(C)S(=O)(=O)c1ccc(F)cc1 | 56.5 nM (active)
13 | C[C@@H]1CCCCO[C@@H](CN(C)Cc2ccc(F)cc2)[C@H](C)CN([C@@H](C)CO)C(=O)c2cc(NC(=O)Nc3ccccc3)ccc2O1 | 6340 nM (active)
14 | C[C@@H]1CN([C@@H](C)CO[Si](C)(C)C(C)(C)C)C(=O)c2cc(NC(=O)Nc3ccccc3)ccc2O[C@@H](C)CCCCO[C@H]1CN(C)S(=O)(=O)c1ccc(F)cc1 | 5 nM (active)
15 | C[C@@H]1CN([C@@H](C)CO)C(=O)c2cc(NC(=O)Nc3ccccc3)ccc2O[C@@H](C)CCCCO[C@H]1CN(C)S(=O)(=O)c1cccnc1 | 4490 nM (active)
16 | CC(C)N1C[C@@H](C)[C@H](CN(C)S(=O)(=O)c2ccc(F)cc2)OCCCC[C@H](C)Oc2ccc(NC(=O)Nc3ccccc3)cc2C1=O | 56.5 nM (active)
17 | C=CCOC(=O)N(C)C[C@@H]1OCCCC[C@H](C)Oc2ccc(NC(=O)Nc3ccccc3)cc2C(=O)N([C@H](C)COC(=O)c2ccccc2)C[C@H]1C | 896 nM (active)

Row | SMILES | Potency
18 | C=CCOC(=O)N(C)C[C@H]1OCCCC[C@H](C)Oc2ccc(NC(=O)Nc3ccccc3)cc2C(=O)N([C@@H](C)CO[Si](C)(C)C(C)(C)C)C[C@H]1C | 565 nM (active)
19 | COc1ccc(COCCN2C[C@@H](C)[C@H](CN(C)S(=O)(=O)c3ccc(F)cc3)OCCCC[C@H](C)Oc3ccc(NC(=O)Nc4ccccc4)cc3C2=O)cc1 | 252 nM (active)
20 | C[C@@H]1CN([C@@H](C)CO)C(=O)c2cc(NC(=O)Nc3ccccc3)ccc2O[C@@H](C)CCCCO[C@H]1CN(C)Cc1ccc(C(F)(F)F)cc1 | 1590 nM (active)
21 | Cc1noc(C)c1NC(=O)Nc1ccc2c(c1)C(=O)N(C(C)C)C[C@@H](C)[C@H](CN(C)S(=O)(=O)c1ccc(F)cc1)OCCCC[C@H](C)O2 | 179 nM (active) and 2.52 µM (active)
22 | C[C@@H]1CN(CCO[Si](C)(C)C(C)(C)C)C(=O)c2cc(NC(=O)Nc3ccccc3)ccc2O[C@@H](C)CCCCO[C@H]1CN(C)S(=O)(=O)c1ccc(F)cc1 | 225 nM (active)
23 | C[C@@H]1CN(CCO)C(=O)c2cc(NC(=O)Nc3ccccc3)ccc2O[C@@H](C)CCCCO[C@H]1CN(C)S(=O)(=O)c1ccc(F)cc1 | 2520 nM (active)
24 | Cc1noc(C)c1NC(=O)Nc1ccc2c(c1)C(=O)N([C@@H](C)CO)C[C@@H](C)[C@H](CN(C)S(=O)(=O)c1ccc(F)cc1)OCCCC[C@H](C)O2 | 634 nM (active)
25 | COc1ccc(COC[C@H](C)N2C[C@@H](C)[C@H](CN(C)Cc3ccc(OC)cc3)OCCCC[C@H](C)Oc3ccc(NC(=O)Nc4ccccc4)cc3C2=O)cc1 | 798 nM (active)
26 | CC(C)NC(=O)Nc1ccc2c(c1)C(=O)N([C@@H](C)CO)C[C@@H](C)[C@H](CN(C)S(=O)(=O)c1ccc(F)cc1)OCCCC[C@H](C)O2 | 1790 nM (active)
27 | C[C@@H]1CN([C@H](C)CO[Si](C)(C)C(C)(C)C)C(=O)c2cc(NC(=O)Nc3ccccc3)ccc2O[C@@H](C)CCCCO[C@H]1CN(C)S(=O)(=O)c1ccc(F)cc1 | 565 nM (active)
28 | C[C@@H]1CN([C@@H](C)COC(=O)c2ccccc2)C(=O)c2cc(NC(=O)Nc3ccccc3)ccc2O[C@@H](C)CCCCO[C@H]1CN(C)S(=O)(=O)c1ccc(F)cc1 | 179 nM (active)
29 | C[C@@H]1CN([C@@H](C)CO)C(=O)c2cc(NC(=O)Nc3ccccc3)ccc2O[C@@H](C)C/C=C/CO[C@H]1CN(C)S(=O)(=O)c1ccc(F)cc1 | 565 nM (active)
30 | C[C@@H]1CN([C@@H](C)CO)C(=O)c2cc(Nc3nc4ccccc4o3)ccc2O[C@@H](C)CCCCO[C@H]1CN(C)S(=O)(=O)c1ccc(F)cc1 | 2000 nM (active)
31 | C[C@@H]1CN([C@@H](C)COC(=O)c2ccccc2)C(=O)c2cc(NC(=O)Nc3ccccc3)ccc2O[C@@H](C)CCCCO[C@H]1CN(C)C(=O)OC(C)(C)C | 798 nM (active)
32 | C[C@@H]1CN([C@@H](C)CO)C(=O)c2cc(NC(=O)Nc3ccccc3)ccc2O[C@@H](C)CCCCO[C@H]1CN(C)S(=O)(=O)c1ccccc1F | 2000 nM (active)
33 | COCOC[C@H](C)N1C[C@@H](C)[C@H](CN(C)S(=O)(=O)c2ccc(F)cc2)OCCCC[C@H](C)Oc2ccc(NC(=O)Nc3ccccc3)cc2C1=O | 28.3 nM (active)

— PubChem BioAssay AID504604 (National Center for Advancing Translational Sciences (NCATS), 2011)
